Source: PubChem (Broad Institute)
C diff growth – inhibitors of Clostridium difficile growth; Clostridium difficile clinical isolate growth, OD600, 24 h; active compounds read low; growth activity, negative = inhibition, % at 16 µg/mL (by protocol); 86,000 tested, 0.25% active; AID 1259249;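 active = mean growth activity at or below -80% and every replicate also at or below -80%; inconclusive = mean at or below -80% but some replicate above -80%; inactive = mean growth activity above -80%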;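 also: 0% = DMSO wells and -100% = levofloxacin 16 µg/mL wells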
T cruzi growth-1 – inhibitors of T. cruzi proliferation; 77,000 tested, 5.9% active; inhibition, % at 8.34 µM; T. cruzi beta-gal in NIH3T3, GalScreen luminescence, 90 h;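 active = mean inhibition above about 93%, with at least 55% of replicates each passing it, limit read from the data, passing the limit was not always enough; inconclusive = only one of those two conditions holds; inactive = neither condition holds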
Pf Dd2 growth – blocks growth of Plasmodium falciparum Dd2 parasites; P. falciparum Dd2 growth, SYBR Green, 72 h; active compounds read low; activity change, % at 10 µM; 94,000 tested, 2.3% active; AID 1159554; in the data active = activity change below about -80%; inconclusive = no clear call, values can overlap the other calls
T cruzi growth-2 – inhibitors of T. cruzi proliferation. shares compounds with T cruzi growth-1. T. cruzi beta-gal in NIH3T3, GalScreen luminescence, 90 h. inhibition, % at 8.35 µM. 5,600 tested, 72% active;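 active = mean replicate inhibition above about 95% and at least 55% of replicates individually reaching it, limit read from the data; inconclusive = only one of the two criteria is met; inactive = neither criterion is met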
T cruzi growth-3 – blocks T. cruzi growth in NIH3T3 host cells; inhibition, % at 2.09 µM; 5,600 tested, 21% active; AID 651740; shares compounds with T cruzi growth-1; T. cruzi beta-gal in NIH3T3, GalScreen luminescence, 90 h;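 active = mean inhibition above about 95%, with at least 55% of replicates also reaching it, limit read from the data; inconclusive = meets just one of the two conditions; inactive = meets neither condition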;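 also: plate controls were neutral control median for no effect and positive control median for full effect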
NIH3T3 tox – kills mouse NIH/3T3 fibroblasts; shares compounds with T cruzi growth-1; NIH/3T3 viability, CellTiter-Glo ATP luminescence, 90 h; cytotoxicity (signal decrease), % at 8.35 µM; 5,600 tested, 14% active;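 active = mean signal decrease across replicates above about 35% based on untreated-well scatter, with enough replicates individually passing, limit read from the data; inconclusive = no rule stated though some were filed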;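 also: 0% = median of neutral control wells and 100% = median of positive control wells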
3T3 cytotox 2 – kills mouse NIH/3T3 fibroblasts; shares compounds with T cruzi growth-1; NIH/3T3 viability, CellTiter-Glo ATP luminescence, 90 h; inhibition, % at 24.9 µM; 5,600 tested, 56% active;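 active = mean loss of cell viability signal at or above a set limit, and enough replicates individually reaching it; inconclusive = meets only the mean limit or only the replicate share; inactive = meets neither condition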;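 also: 0% = median of neutral control wells and 100% = median of positive control wells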
Active calls of the source: *; ? = inconclusive; nt = no result given. A selection: hits, their analogues and other compounds. The true share with any hit is near 6.7%.

SMILES | C diff growth | T cruzi growth-1 | Pf Dd2 growth | T cruzi growth-2 | T cruzi growth-3 | NIH3T3 tox | 3T3 cytotox 2
CN1c2ccc(-c3cccc(C#N)c3)cc2[C@H]2[C@H](CCN2C(=O)CN2CCOCC2)[C@@H]1CO | -6 | 57 | -65 | nt | nt | nt | nt
N#Cc1ccc(-c2ccc3c(c2)[C@@H]2[C@@H](CCN2C(=O)C2CC2)[C@@H](CO)N3)cc1 | 2 | 104* | 6 | 107* | 85 | -3 | 35*
COc1ccccc1NC(=O)N(C)C[C@@H]1Oc2ncc(C#CCC(C)C)cc2C(=O)N([C@@H](C)CO)C[C@H]1C | -4 | 104* | -69 | 106* | 63 | -5 | 3
CCCNC(=O)N1[C@H](C#N)[C@@H](c2ccc(-c3cccc(OC)c3)cc2)[C@@H]1CO | 3 | 77 | -52 | nt | nt | nt | nt
C[C@@H]1CCCCO[C@@H](CN(C)CC2CCCCC2)[C@@H](C)CN([C@H](C)CO)C(=O)c2cc(NC(=O)Nc3ccc(F)cc3)ccc2O1 | 13 | 117* | -68 | 100* | 109* | 29 | 103*
CN(C)CC(=O)Nc1ccc2c(c1)[C@H]1C[C@H](CC(=O)NCC3CC3)O[C@@H](CO)[C@H]1O2 | 2 | -16 | 19 | nt | nt | nt | nt
C/C=C/c1ccc([C@@H]2[C@@H](CO)N(C(=O)C3CC3)[C@H]2CN(C)C(=O)CC2CC2)cc1 | -5 | 9 | -1 | nt | nt | nt | nt
Cc1ccc(S(=O)(=O)N(C)C[C@@H]2OCCCC[C@@H](C)Oc3ccc(NC(=O)Nc4c(C)noc4C)cc3C(=O)N([C@@H](C)CO)C[C@H]2C)cc1 | 3 | -22 | -31 | nt | nt | nt | nt
C[C@H]1CN([C@@H](C)CO)S(=O)(=O)c2ccc(-c3cccc(F)c3)cc2O[C@@H]1CN(C)S(C)(=O)=O | nt | -47 | 15 | nt | nt | nt | nt
C[C@@H]1CN([C@H](C)CO)C(=O)c2cc(NC(=O)c3ccncc3)ccc2O[C@@H](C)CCCCO[C@H]1CN(C)S(=O)(=O)c1ccccc1 | 2 | nt | -31 | nt | nt | nt | nt
CNC[C@@H]1OCCCC[C@H](C)Oc2ccc(NC(=O)CCC(F)(F)F)cc2C(=O)N([C@H](C)CO)C[C@@H]1C | -3 | 29 | 38 | nt | nt | nt | nt
C[C@@H]1CCCCO[C@H](CN(C)C(=O)Cc2ccccc2)[C@H](C)CN([C@H](C)CO)C(=O)c2cc(NC(=O)Nc3ccccc3)ccc2O1 | nt | 103* | -84* | 98* | 16 | -10 | -15
C[C@H](CO)N1C[C@H](C)[C@H](CN(C)Cc2cccc(F)c2)Oc2cc(-c3ccc(F)cc3)ccc2S1(=O)=O | 23 | 91 | -1 | nt | nt | nt | nt
CCCNC(=O)N1CC2(CCN(S(=O)(=O)c3ccccc3)CC2)c2c(n(C)c3cc(OC)ccc23)[C@H]1CO | 10 | nt | -20 | nt | nt | nt | nt
C[C@@H](NC(=O)C[C@H]1CC[C@H]2[C@@H](COC[C@H](O)CN2Cc2ccc(C(F)(F)F)cc2)O1)c1ccccc1 | 2 | 73 | 4 | nt | nt | nt | nt
C[C@@H]1CCCCO[C@@H](CN(C)C(=O)Nc2cccc3ccccc23)[C@H](C)CN([C@@H](C)CO)C(=O)c2cc(NC(=O)c3ccccc3)ccc2O1 | -2 | 89 | 57 | nt | nt | nt | nt
CC(C)NC(=O)Nc1ccc2c(c1)C(=O)N([C@H](C)CO)C[C@@H](C)[C@@H](CN(C)C)O2 | -4 | 25 | 4 | nt | nt | nt | nt
O=C(C[C@@H]1CC[C@H]2[C@@H](COC[C@H](O)CN2C(=O)Nc2ccc(F)cc2)O1)NCCc1ccncc1 | nt | 65 | 13 | nt | nt | nt | nt
C[C@H](CO)N1C[C@H](C)[C@H](CN(C)Cc2ccccn2)Oc2cc(C#CCN(C)C)ccc2S1(=O)=O | -3 | 89 | -29 | nt | nt | nt | nt
C[C@@H]1CN([C@H](C)CO)C(=O)c2cc(C3=CCCC3)cnc2O[C@@H]1CN(C)C(=O)Nc1ccc(C(F)(F)F)cc1 | 21 | 111* | -4 | 107* | 84 | ? | 104*
O=C(c1ccc2c(c1)OCO2)N1CC[C@@H]2[C@H]1c1cc(C#Cc3ccccc3)ccc1N[C@@H]2CO | 1 | 93* | -10 | 107* | 31 | -26 | 17
